a7 integrin act – activators of alpha7 integrin expression for muscular dystrophy; alpha7betagal myoblasts, beta-gal FDG fluorescence, 48 h; AID 624291; Potency, µM (titrated, usually from 38.3 µM), hits mostly activators; 0.064% of 350,000 active; further: nearly all actives have a fitted effect of over 60% in size
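alpha7betagal+/- myoblasts (passage 13, 250/well) treated 48 h at 37C with compounds at 1:260 dilution of DMSO stock. Lysed, then beta-galactosidase activity read as FDG fluorescence (ex 480/em 540) after 30 min, with pre-read for autofluorescence.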
CBFb-RUNX1 inh – blocks binding between human CBF-beta and RUNX1 | Q01196+Q13951 | AID 1477 | Potency, µM (top dose mostly 59.8 µM), most hits filed as inhibitors | 230,000 tested, under 10 active | AlphaScreen CBFb-His/RUNX1-biotin binding, biochemical
Target sequence (Q01196 whole entry, looked up): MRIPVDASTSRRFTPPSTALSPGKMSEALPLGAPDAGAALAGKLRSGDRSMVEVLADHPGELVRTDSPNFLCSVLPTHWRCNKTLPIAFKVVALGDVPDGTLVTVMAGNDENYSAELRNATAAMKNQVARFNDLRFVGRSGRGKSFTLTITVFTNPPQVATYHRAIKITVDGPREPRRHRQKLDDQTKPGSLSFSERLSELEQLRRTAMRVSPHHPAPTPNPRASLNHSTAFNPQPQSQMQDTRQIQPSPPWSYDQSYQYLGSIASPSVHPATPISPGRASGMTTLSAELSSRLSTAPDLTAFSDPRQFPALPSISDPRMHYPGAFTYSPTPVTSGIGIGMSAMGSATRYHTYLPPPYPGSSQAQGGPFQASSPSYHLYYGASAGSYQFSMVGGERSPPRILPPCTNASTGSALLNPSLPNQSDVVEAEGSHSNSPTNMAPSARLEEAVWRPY
Target sequence (Q13951 whole entry, looked up): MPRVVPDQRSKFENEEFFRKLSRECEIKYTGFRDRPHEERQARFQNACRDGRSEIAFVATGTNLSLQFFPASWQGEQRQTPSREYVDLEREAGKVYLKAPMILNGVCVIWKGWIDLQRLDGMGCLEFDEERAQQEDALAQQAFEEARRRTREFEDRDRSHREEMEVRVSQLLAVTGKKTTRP
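CBF-beta (His) and RUNX1 (biotin), 30 nM each; 20 min preassociation; + compound, 15 min; + beads 50 ng each (Ni, streptavidin), 90 min; RT; AlphaScreen read.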
MBNL1 CUG block – MBNL1-poly(CUG) RNA binding inhibition. Q9NR56. TR-FRET MBNL1-His/biotin-(CUG)12 binding, 665/545 ratio. Potency, µM (series often up to 57.5 µM), actives largely listed as inhibitors. 0.036% of 280,000 active. AID 2675; active means well fitted inhibition curve with a large enough effect in the signal ratio, with a control signal flat, not every such curve was filed as active; inconclusive means small, poorly fitted or top-dose-only effect, or effect the other way, or a change in a side signal; inactive means no such curve, though single readings can be large or run the other way; the % refers to the signal ratio
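Compounds (final 92 nM to 58 uM) are added to His-tagged MBNL1 and biotin-(CUG)12, then terbium anti-His antibody and streptavidin-XL665 (5 nM final). After 60 min at room temperature, the 665/545 nm ratio is read.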
D3 antag – blocks the human D3 dopamine receptor; 2.5% of 360,000 active; max response, negative = inhibition, %; D3R cells, DiscoveRx beta-arrestin luminescence, antagonist mode; active compounds read low; P35462; in the data active means max response below about -50%; inconclusive means no clear call, values can overlap the other calls
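Cells expressing the human receptor were seeded at 1500 cells/well, incubated overnight at 37 degrees C in 5% CO2, then exposed to library compounds with dopamine controls for 90 minutes at 37 degrees C before luminescent detection.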
PTHR1 agonist – activates the human parathyroid hormone receptor PTHR1; Q03431; HEK293 GP2 PTHR1 cells, GloSensor cAMP luminescence, 1 h; Potency, µM (top dose mostly 115 µM), most hits filed as activators; 0.075% of 410,000 active; AID 743266; further: nearly all actives have a fitted effect of over 55% in size
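HEK-293-derived GP2 cells expressing PTHR1 and a GloSensor cAMP reporter, 3,000/well, plated overnight, given luciferin plus IBMX (each 0.5 mM as added) for 1 h at 37 °C, then compound for 1 h at 37 °C. Luminescence was read after 15 min at room temperature.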
D3 ag – activates the human D3 dopamine receptor. P35462. D3R DiscoveRx beta-arrestin cells, luminescence, 90 min. max activation, %. 0.58% of 410,000 active. AID 652048; in the data active means max activation above about 30%
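Cells at 1500/well, incubated overnight, then treated with pinned compounds (dopamine as control) for 90 min at 37 degrees C. DiscoveRx reagent added for 30 - 60 minutes at room temperature; luminescence read.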
Numbers stand for hits; - = inactive; ? = inconclusive; . = no result shown; ! = a repeat was not active; [ ] = remark or other dose. An excerpt weighted towards active compounds, which were near 2.8% of everything screened. Unless noted, the call rests on the fitted dose curve; in most records, active means well fitted curve in the direction sought with a large enough effect; inconclusive means small, poorly fitted or top-dose-only effect, or another doubt; inactive means no such curve, though single readings can be large; an effect the other way counts as inactive or inconclusive.

SMILES | a7 integrin act | CBFb-RUNX1 inh | MBNL1 CUG block | D3 antag | PTHR1 agonist | D3 ag
CC(CCc1ccccc1)NCc1cccc2ccccc12 (stereo not drawn) | - | . | - | -54 | - | -
Cc1cc(C(=O)CSc2nc(N)cc(=O)[nH]2)c(C)n1CCc1ccc(F)cc1 | - | - | - | - | - | -
O=C(c1ccc(S(=O)(=O)N2CCCC2)cc1)N1CCN(Cc2ccc3c(c2)OCO3)CC1 | - | - | - | -51.5 | - | -
Cc1csc(NC(=O)CSc2nncn2C)n1 | - | - | - | -63 | - | -
COC(=O)[C@H](CC(C)C)N(Cc1ccccc1)S(=O)(=O)N(Cc1ccc(OC)cc1)[C@@H](CC(C)C)C(=O)OC | - | . | . | - | - | -
Cc1ccc(S(=O)(=O)N2CCC(N3CCN(Cc4ccccc4)C(=O)C3=O)CC2)cc1C | . | . | . | . | - | -
Cc1cc(-c2nnc(CCC(=O)NC(C)(C)C34CC5CC(CC(C5)C3)C4)o2)no1 | - | . | . | - | - | -
CCN(C(=O)COC(=O)c1cncc(Br)c1)C1CCS(=O)(=O)C1 (stereo not drawn) | - | - | - | - | - | -
CC(CN1CCN(C)CC1)OC(=O)c1ccc(Cl)cc1 (stereo not drawn) | - | - | - | - | - | -
CCOC1=C2[C@H](c3ccccc3)N(S(=O)(=O)c3ccc(C)cc3)[C@H](C(C)C)[C@H]2n2c(=O)n(-c3ccccc3)c(=O)n2C1 | . | . | . | -55 | - | -
CCCCC#CC1C=CC(Oc2cc(OC)c(OC)c(OC)c2)C(COC(=O)OCC)O1 (stereo not drawn) | . | -[13.1 µM] | . | . | . | .
O=C(NCCN1CCc2ccccc2C1)Nc1ccc([N+](=O)[O-])cc1 | - | - | ? | - | - | -
Cc1csc2ncnc(N3CCN(C(=S)Nc4ccc(F)cc4F)CC3)c12 | - | - | - | - | - | 41
CC(C)NC(=O)C1C(c2ccc(C(F)(F)F)cc2)=Nc2ccccc2N1C(=O)c1cc2ccccc2[nH]1 (stereo not drawn) | . | . | . | - | - | -
CCOc1ccc(S(=O)(=O)N(CC(=O)N2CCc3ccccc32)Cc2ccco2)cc1 | - | - | - | -66.2 | - | -
COCc1ccc(-c2c(-c3ccsc3)oc(=O)c3cc(OC)c(OC)cc23)cc1 | - | . | . | - | - | 42
COc1ccc(OCCSc2nc(C)nc3ccccc23)cc1 | - | - | . | - | - | 55
COc1ccc(Nc2cc(Nc3cc(OC)c(OC)c(OC)c3)ncn2)cc1 | - | . | - | - | - | -
O=S(=O)(c1ccc(OCC(O)CN2CCc3ccccc3C2)cc1)N1CCOCC1 (stereo not drawn) | - | - | - | -57 | - | -
CN(C)CCNc1ncnc2c1ncn2[C@H]1CN(Cc2ccc(-c3ccccc3)cc2)C[C@@H](CO)O1 | . | . | . | - | - | -
Cc1ccccc1C(=O)NCc1nnc(SCC(=O)N2c3ccccc3Sc3ccccc32)n1C | - | - | - | -64 | - | -
Oc1ccc(C[C@H]2CNC(=S)N2C[C@H]2CCCN2C[C@H](Cc2ccccc2)N2C[C@H](Cc3ccc(O)cc3)N(CCc3ccccc3)C2=S)cc1 | . | . | . | - | - | -
Cc1sc2ccccc2[n+]1CCC(C)S(=O)(=O)[O-] (stereo not drawn) | - | - | - | -67 | - | -
CC(C)(C)c1ccc(OCCNCc2ccccc2)cc1 | - | . | - | -53 | - | -
Nc1cc(Cl)ccc1CN1C(=O)c2ccccc2C1=O | . | . | . | - | - | -
SMILES | a7 integrin act | CBFb-RUNX1 inh | MBNL1 CUG block | D3 antag | PTHR1 agonist | D3 ag
CCCC(=O)O[C@]1(C(=O)COC(=O)CC)[C@@H](C)C[C@H]2[C@@H]3CCC4=CC(=O)C=C[C@]4(C)[C@@]3(F)[C@@H](O)C[C@@]21C | . | . | . | . | . | -
O=S(=O)(CCN1C=CC(C(F)(F)F)=NCC1)c1ccc(Cl)cc1Cl | - | - | . | - | - | -
COc1cc(/C=N/NC(=O)CSc2nc3ccccc3n2C)cc(OC)c1OC | - | - | - | - | - | -
CC(=O)NC(C)(c1ccccc1)c1nc(-c2cncnc2)cs1 (stereo not drawn) | . | . | . | -60 | - | -
COc1cccc(C(=O)NCCN2CCC(n3c(=O)[nH]c4ccccc43)CC2)c1 | . | . | . | -78.2 | - | -
Cc1cccc(NC(=O)CCN2CCN(c3ccccc3F)CC2)c1 | . | . | . | . | - | 38.9
COC(=O)CCC(=O)NC(=S)Nc1ccc(S(=O)(=O)Nc2cc(OC)nc(OC)n2)cc1 | - | - | -[11.5 µM] | - | - | -
COc1ccc(NC(=O)CCN2C(=O)c3ccccc3C2=O)cc1 | ? | . | - | - | - | -
